Eight sequences from the supplement of paper PMC6555819 can be followed below.

What all share (experiment): PBM binding z-score (relative to random genomic background probes); higher = stronger binding; sequences stand for … in GC…GCGATTGACAGCGTAGAATGAAGG
The subject of assay [1] is FXR:RXRa (NR concentration 270 nM, RXRa partner concentration 90 nM). A digest of the protocol:
(§1)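 Scanned fluorescence from custom Agilent 4×180K protein-binding microarrays was regression-normalized. Binding z-scores use random background probes as reference. Ligand-free nuclear receptor dimers were incubated on the arrays for 1 h and detected with antibodies against each partner (one per run).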

For assay [2], the system named is LXRa:RXRa (NR concentration 270 nM, RXRa partner concentration 90 nM). In a few lines: as §1
For assay [3], the system named is LXRa homodimer (NR concentration 270 nM). A digest of the protocol:
as §1

Assay [4] concerns LXRb homodimer (NR concentration 270 nM). In a few lines: as §1
The test system of assay [5] is PPARa:RXRa (NR concentration 270 nM, RXRa partner concentration 90 nM). In a few lines:
as §1

Assay [6] deals with PPARg:RXRa (NR concentration 180 nM, RXRa partner concentration 90 nM). In a few lines:
as §1

For assay [7], the system named is PPARg:RXRa 270nM:90nM, anti-RXR (NR concentration 270 nM, RXRa partner concentration 90 nM). In a few lines: as §1
Assay [8] relates to PPARg:RXRa 30nM:10nM, anti-RXR (NR concentration 30 nM, RXRa partner concentration 10 nM). In a few lines:
as §1

Assay [9] deals with PPARg:RXRa 90nM:30nM, anti-RXR (NR concentration 90 nM, RXRa partner concentration 30 nM). In a few lines:
as §1

Assay [10] has as its system PPARg:RXRa DBDmut IVT, anti-RXR (DBD mutation: RXRa K156A/R161A, NR concentration 270 nM, RXRa partner concentration 90 nM). A digest of the protocol: as §1
Assay [11] has as its system PPARg:RXRa IVT, anti-PPARg (NR concentration 270 nM, RXRa partner concentration 90 nM). A digest of the protocol:
as §1

In assay [12] the test system is PPARg DBDmut:RXRa IVT, anti-PPARg (DBD mutation: PPARg1 K132A/R137A, NR concentration 270 nM, RXRa partner concentration 90 nM). A digest of the protocol:
as §1

Assay [13] relates to PPARg DBDmut IVT, anti-PPARg (DBD mutation: PPARg1 K132A/R137A, NR concentration 270 nM). In a few lines: as §1
In assay [14] the test system is PPARg homodimer (NR concentration 180 nM). A digest of the protocol:
as §1

Assay [15] deals with PXR:RXRa (NR concentration 270 nM, RXRa partner concentration 90 nM). In a few lines: as §1
The subject of assay [16] is PXR homodimer (NR concentration 270 nM). A digest of the protocol:
as §1

The test system of assay [17] is RARa homodimer (NR concentration 270 nM). A digest of the protocol:
as §1

Assay [18] has as its system RARb:RXRa (NR concentration 270 nM, RXRa partner concentration 90 nM). A digest of the protocol:
as §1

Assay [19] has as its system RARb homodimer (NR concentration 270 nM). A digest of the protocol: as §1
The subject of assay [20] is RARa:RXR (NR concentration 270 nM, RXRa partner concentration 90 nM). A digest of the protocol:
as §1

Turning to CCGACGGGGGCAAAGGTTACCATACTCAGTACGA, the PBM binding z-score was 5.52 in assay [1]; 5.02 in assay [2]; 0.667 in assay [3]; 5.6 in assay [4]; 6.41 in assay [5]; 10 in assay [6]. The PBM binding z-score in [7] came out at 9.24; in [8] it was 8.76; in [9], 10.4; in assay [10] it was 2.71; in [11] it was 5.25; in assay [12] it was 2.34. Further, the PBM binding z-score is 3.31 in [13]; 2.4 in [14]; 5.31 in assay [15]; 0.704 in assay [16]; 0.677 in assay [17]; 3.84 in assay [18]. Besides, the PBM binding z-score in [19] came out at 3.21.
On to TCTAGTTGGTCAAAGGTCACGCACTCGAAATGCG, for which the PBM binding z-score came to 6.9 in assay [1]; 6.16 in assay [2]; 4.78 in [3]; 1.9 in assay [4]; 6.76 in [5]; 12 in [6]. In addition, the PBM binding z-score in [7] is 10.2; in assay [8], 12.6; in assay [9] it was 12.2; in [10], 3.84; in [11], 6.68; in [12] it was 3.73. Further, the PBM binding z-score came to 2.56 in assay [13]; 6.55 in [14]; 1.96 in [16]; 4.59 in assay [17]; 5.32 in assay [19].
As for CTATGTAGGTTAGGGGGGTCATTCAGTTTGAAAG, the PBM binding z-score in assay [1] was 5.78; in assay [2], 5.66; in assay [3], 3.89; in assay [5], 5.95; in assay [6] it was 9.03; in [7] it was 7. The PBM binding z-score in [8] was found to be 5.35; in assay [9] it was 7.07; in assay [10], 6.54; in [11], 6.9; in assay [14], 4.93; in assay [15] it was 6.22. The PBM binding z-score was 11.2 in assay [16]; 5.88 in [20]; 3.17 in assay [17]; 4.13 in assay [18]; 4.06 in assay [19].
Consider CGTCCAAGGTCAAAGGTCAATGAAGAGATGACGG, for which the PBM binding z-score came to 8.53 in assay [1]; 7.3 in [2]; 4.31 in assay [3]; 2.18 in [4]; 10.8 in assay [6]; 9.12 in [7]. In addition, the PBM binding z-score in assay [8] is 8.3; in [9], 9.78; in assay [10], 3.66; in assay [11] it was 6.01; in assay [12], 0.925; in [13], 0.0116. Besides, the PBM binding z-score in [14] worked out at 3.92; in [15], 7.05; in assay [16], 1.95; in assay [20], 8.9; in [17] it was 1.95; in assay [18] it was 6.08. The sequence also showed a PBM binding z-score in assay [19] of 5.56.
Turning to CCTACTGGGCCAAAAAGGTCATTGATGCCGATAA, the PBM binding z-score was 3.46 in assay [1]; 3.19 in assay [3]; -0.142 in [4]; 4.51 in assay [5]; 3.35 in [6]; 3.98 in assay [7]. Also, the PBM binding z-score is 1.41 in assay [8]; 3.38 in [9]; 3.88 in assay [10]; 3.76 in assay [11]; -0.582 in assay [12]; -0.854 in assay [13]. Also, the PBM binding z-score in assay [14] was 3.07; in assay [15], 4.63; in assay [16], 3.96; in assay [20], 4.97; in [17] it was 0.857; in assay [18], 3.97. For the same sequence, the PBM binding z-score in assay [19] was 4.43.
For ATATGTAGGTTAGCTGAGGTCATTCAGACTAGGC, the PBM binding z-score came out at 5.29 in assay [1]; 6.24 in [3]; 1.12 in [4]; 4.55 in [5]; 5.21 in assay [6]; 4.91 in assay [7]. Besides, the PBM binding z-score in assay [8] came to 2.35; in assay [9], 4.11; in assay [10], 6.93; in assay [11], 6.48; in assay [12], 2.26; in [13], 1.4. The PBM binding z-score in assay [14] was determined as 3.04; in assay [15] it was 6.68; in assay [16], 6.09; in [20], 4.95; in [17], 1.7; in [18] it was 3.34. Also, the PBM binding z-score in [19] was 4.04.
As to ATATGTAGGTTAAAGGTCATTCAGGTTGGTTCGC, the PBM binding z-score in [1] stood at 7.3; in assay [2], 6.58; in [3] it was 6.86; in assay [4] it was 2.72; in assay [7], 11; in [8] it was 13.3. Moreover, the PBM binding z-score in assay [9] turned out to be 13.6; in [10] it was 8.31; in assay [11], 8.56; in assay [12], 4.82; in assay [13], 3.73; in assay [14] it was 4.43. Besides, the PBM binding z-score came out at 7.91 in assay [16], 3.28 in assay [17], 4.74 in assay [18] and 4.8 in assay [19].
For the sequence TAGCCTAGGTCGTTCAGGGGCCAGTATAGAAAGC, the PBM binding z-score was 0.616 in assay [1]; -0.424 in assay [3]; 0.206 in assay [4]; 0.74 in [5]; -0.0601 in [6]; 0.17 in [7]. Besides, the PBM binding z-score was -0.575 in assay [8]; -0.218 in assay [9]; -0.258 in assay [10]; 0.847 in [11]; -0.279 in assay [12]; -0.473 in assay [13]. Moreover, the PBM binding z-score was 0.19 in [14]; 0.589 in assay [15]; -0.665 in assay [16]; 1.18 in assay [20]; -0.836 in assay [17]; 1.63 in [18]. Moreover, in assay [19], the PBM binding z-score was determined as 1.63.
